# According to the supplement of paper PMC9694430:
# Legend:
# Assay in all cases: thermal shift delta Tm vs DMSO control; higher = stronger stabilization (binding)
# Conditions in all cases: 12.5 µM; protein concentration 2 µM
# LOC_OS02G45750-cb003 = test system: LOC_OS02G45750-cb003
# Procedure, shortened: (§1)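 Rice kinase domain constructs were expressed in E. coli, purified, and tested by differential scanning fluorimetry with compound added in DMSO. Each well of a 96-well plate held 19.5 μl of 2 μM kinase in 100 mM potassium phosphate pH 7.5, 150 mM NaCl, 10% glycerol and 5 × SYPRO Orange, and fluorescence was read from 25°C to 95°C at 0.05°C/s. The melting temperature shift is the mean of triplicates, taken against protein with DMSO alone after Boltzmann fitting.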
# LOC_OS02G54510-cb004 = test system: LOC_OS02G54510-cb004
# Procedure, shortened: as §1
# LOC_OS03G04050-cb001 = test system: LOC_OS03G04050-cb001
# Procedure, shortened: as §1
# LOC_OS03G12390-cb001 = test system: LOC_OS03G12390-cb001
# Procedure, shortened: as §1
# LOC_OS03G27990-cb004 = test system: LOC_OS03G27990-cb004
# Procedure, shortened: as §1
# LOC_OS03G50450-cb001 = test system: LOC_OS03G50450-cb001
# Procedure, shortened: as §1
# LOC_OS03G50810-cb003 = test system: LOC_OS03G50810-cb003
# Procedure, shortened: as §1
# LOC_OS04G35114-cb001 = test system: LOC_OS04G35114-cb001
# Procedure, shortened: as §1
# LOC_OS04G38480-cb003 = test system: T1, LOC_OS04G38480-cb003
# T1 sequence (whole entry): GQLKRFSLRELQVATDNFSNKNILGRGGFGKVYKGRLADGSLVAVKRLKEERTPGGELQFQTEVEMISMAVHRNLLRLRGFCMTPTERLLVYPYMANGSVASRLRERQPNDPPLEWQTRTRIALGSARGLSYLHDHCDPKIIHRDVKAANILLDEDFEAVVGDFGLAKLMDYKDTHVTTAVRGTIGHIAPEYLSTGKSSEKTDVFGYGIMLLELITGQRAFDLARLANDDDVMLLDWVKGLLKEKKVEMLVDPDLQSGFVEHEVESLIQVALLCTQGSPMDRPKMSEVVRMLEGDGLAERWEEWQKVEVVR
# Procedure, shortened: as §1
# LOC_OS04G41100-cb001 = test system: T2, LOC_OS04G41100-cb001
# T2 sequence (whole entry): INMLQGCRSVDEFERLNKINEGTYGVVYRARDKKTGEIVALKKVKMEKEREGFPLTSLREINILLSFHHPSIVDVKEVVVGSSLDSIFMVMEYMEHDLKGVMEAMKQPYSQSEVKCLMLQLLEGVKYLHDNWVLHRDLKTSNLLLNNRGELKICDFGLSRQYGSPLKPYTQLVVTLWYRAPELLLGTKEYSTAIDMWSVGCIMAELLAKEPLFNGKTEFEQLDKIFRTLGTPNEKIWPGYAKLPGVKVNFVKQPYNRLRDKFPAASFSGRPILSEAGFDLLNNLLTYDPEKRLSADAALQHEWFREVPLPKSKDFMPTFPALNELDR
# Procedure, shortened: as §1
# LOC_OS04G57630-cb004 = test system: LOC_OS04G57630-cb004
# Procedure, shortened: as §1
# LOC_OS05G07850-cb002 = test system: LOC_OS05G07850-cb002
# Procedure, shortened: as §1
# LOC_OS05G16824-cb004 = test system: LOC_OS05G16824-cb004
# Procedure, shortened: as §1
# LOC_OS05G28520-cb001 = test system: LOC_OS05G28520-cb001
# Procedure, shortened: as §1
# LOC_OS05G30820-cb001 = test system: LOC_OS05G30820-cb001
# Procedure, shortened: as §1
# LOC_OS05G43570-cb004 = test system: LOC_OS05G43570-cb004
# Procedure, shortened: as §1
# LOC_OS06G16330-cb003 = test system: LOC_OS06G16330-cb003
# Procedure, shortened: as §1
# LOC_OS06G22820-cb001 = test system: T3, LOC_OS06G22820-cb001
# T3 sequence (whole entry): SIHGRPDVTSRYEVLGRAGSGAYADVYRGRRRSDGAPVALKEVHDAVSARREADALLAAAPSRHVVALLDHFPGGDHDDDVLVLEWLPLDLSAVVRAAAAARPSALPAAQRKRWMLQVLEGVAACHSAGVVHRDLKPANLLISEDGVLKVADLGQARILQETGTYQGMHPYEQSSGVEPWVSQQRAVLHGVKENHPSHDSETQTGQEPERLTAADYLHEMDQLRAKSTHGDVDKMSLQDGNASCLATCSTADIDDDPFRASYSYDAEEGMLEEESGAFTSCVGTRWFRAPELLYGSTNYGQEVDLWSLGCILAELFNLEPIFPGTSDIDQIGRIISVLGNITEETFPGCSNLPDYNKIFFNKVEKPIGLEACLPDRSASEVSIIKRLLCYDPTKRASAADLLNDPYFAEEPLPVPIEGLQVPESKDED
# Procedure, shortened: as §1
# LOC_OS07G06570-cb004 = test system: LOC_OS07G06570-cb004
# Procedure, shortened: as §1
# LOC_OS07G07230-cb001 = test system: LOC_OS07G07230-cb001
# Procedure, shortened: as §1
# Chain of LOC_OS06G16330-cb003 (as listed by the source): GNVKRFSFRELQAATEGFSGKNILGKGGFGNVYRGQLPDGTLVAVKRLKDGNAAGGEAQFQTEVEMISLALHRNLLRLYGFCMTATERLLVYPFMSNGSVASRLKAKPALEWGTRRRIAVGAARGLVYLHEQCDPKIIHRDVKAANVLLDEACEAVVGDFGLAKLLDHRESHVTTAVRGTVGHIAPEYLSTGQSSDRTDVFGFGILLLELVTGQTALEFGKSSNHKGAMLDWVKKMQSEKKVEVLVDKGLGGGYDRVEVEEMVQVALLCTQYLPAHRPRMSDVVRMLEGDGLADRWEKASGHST
Structure (SMILES),thermal shift delta Tm (LOC_OS02G45750-cb003) [°C],thermal shift delta Tm (LOC_OS02G54510-cb004) [°C],thermal shift delta Tm (LOC_OS03G04050-cb001) [°C],thermal shift delta Tm (LOC_OS03G12390-cb001) [°C],thermal shift delta Tm (LOC_OS03G27990-cb004) [°C],thermal shift delta Tm (LOC_OS03G50450-cb001) [°C],thermal shift delta Tm (LOC_OS03G50810-cb003) [°C],thermal shift delta Tm (LOC_OS04G35114-cb001) [°C],thermal shift delta Tm (LOC_OS04G38480-cb003) [°C],thermal shift delta Tm (LOC_OS04G41100-cb001) [°C],thermal shift delta Tm (LOC_OS04G57630-cb004) [°C],thermal shift delta Tm (LOC_OS05G07850-cb002) [°C],thermal shift delta Tm (LOC_OS05G16824-cb004) [°C],thermal shift delta Tm (LOC_OS05G28520-cb001) [°C],thermal shift delta Tm (LOC_OS05G30820-cb001) [°C],thermal shift delta Tm (LOC_OS05G43570-cb004) [°C],thermal shift delta Tm (LOC_OS06G16330-cb003) [°C],thermal shift delta Tm (LOC_OS06G22820-cb001) [°C],thermal shift delta Tm (LOC_OS07G06570-cb004) [°C],thermal shift delta Tm (LOC_OS07G07230-cb001) [°C]
O=S(=O)(c1cccc2c(I)cccc12)N1CCCNCC1,0.53,-0.05,0.42,0.16,0.1,0.19,0.19,0.11,2.17,0.44,-0.05,0.78,1.61,0.14,0.08,0.32,0.09,0.37,1.9,0.16
CCNC(=O)Nc1ccc(-c2nc3c(c(N4CCOC[C@@H]4C)n2)CCN(C2COC2)C3)cc1,1.07,0.26,0.61,-0.06,0.78,0.68,0.23,0.56,-0.03,0.46,0.05,0.56,-1.52,0,0.54,0.3,0.18,0.27,1.06,0.66
OC1CCC(Nc2ncc3nc(Nc4c(F)cc(F)cc4F)n([C@H]4CCOC4)c3n2)CC1 (stereo not given in full) [Tanzisertib(CC-930)],0.96,0.18,0.57,0.23,0.5,0.44,0.62,0.93,1.65,0.44,-0.03,0.72,2.14,0.46,0.23,0.42,-0.07,0.59,1.81,0.44
COc1cc2ncnc(Nc3ccc(O)c(Br)c3)c2cc1OC,1.02,0.71,0.44,4.5,2.33,-0.05,2.28,4.51,2.11,0.46,0.28,12,-0.59,0.86,0.54,0.23,5.86,0.8,1.76,0.01
O=C1Cc2c([nH]c3ccc(Br)cc23)-c2ccccc2N1 [Kenpaullone],6.87,1.11,0.51,5.47,2.21,0.9,2.26,4.7,2.14,2.07,2.67,7.41,3.07,1,2.18,1.21,2.59,0.96,-0.23,0.05
CCCCNc1ncc2c(-c3ccc(CN4CCN(C)CC4)cc3)cn([C@H]3CC[C@H](O)CC3)c2n1,18.4,0.6,0.12,8.3,10.8,6.64,10.5,12.3,4.63,0.42,6.55,11.9,15.5,0.68,1.96,0.44,13.5,0.17,0.92,-0.01
